Experimental data from article PMC5540273 (PLoS ONE, 2017).

Legend:
Conditions in all cases: concentration: 1 μM,replicates: in singlicate; n = 1
PCTK2 = system: T1, PCTK2
T1 construct: gene CDK17

PCTK3 = system: T2, PCTK3
T2 construct: gene CDK18

PDGFRA = system: PDGFRA
PDGFRB = system: PDGFRB
PDPK1 = system: PDPK1
PFTAIRE2 = system: PFTAIRE2
PFTK1 = system: T3, PFTK1
T3 construct: gene CDK14

PHKG1 = system: PHKG1
PHKG2 = system: PHKG2
PIK3C2B = system: PIK3C2B
PIK3C2G = system: PIK3C2G
PIK3CA = system: PIK3CA
PIK3CB = system: PIK3CB
PIK3CD = system: PIK3CD
PIK3CG = system: PIK3CG
PIK4CB = system: T4, PIK4CB
T4 construct: gene PI4KB

PIKFYVE = system: PIKFYVE
PIM1 = system: PIM1
PIM2 = system: PIM2
PIM3 = system: PIM3
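Also: KINOMEscan kinase panel screen.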

Row | Structure (SMILES) | %Inh (PCTK2) [%] | %Inh (PCTK3) [%] | %Inh (PDGFRA) [%] | %Inh (PDGFRB) [%] | %Inh (PDPK1) [%] | %Inh (PFTAIRE2) [%] | %Inh (PFTK1) [%] | %Inh (PHKG1) [%] | %Inh (PHKG2) [%] | %Inh (PIK3C2B) [%] | %Inh (PIK3C2G) [%] | %Inh (PIK3CA) [%] | %Inh (PIK3CB) [%] | %Inh (PIK3CD) [%] | %Inh (PIK3CG) [%] | %Inh (PIK4CB) [%] | %Inh (PIKFYVE) [%] | %Inh (PIM1) [%] | %Inh (PIM2) [%] | %Inh (PIM3) [%]
1 | c1ccc(Oc2ccc(Nc3ccnc4ccc(-c5ccccn5)cc34)cc2)cc1 [GW407034] | 0 | 17 | 0 | 34 | 0 | 0 | 15 | 0 | 0 | 4 | 0 | 0 | 27 | 0 | 0 | 0 | 0 | 9 | 0 | 0
2 | Cl.Cl.NC[C@H](CC1CCCCC1)NC(=O)c1ccc(-c2ccnc3[nH]ccc23)s1 [GSK1581428] | 0 | 0 | 80 | 97.3 | 18 | 32 | 31 | 36 | 13 | 0 | 0 | 0 | 0 | 0 | 0 | 0 | 0 | 0 | 0 | 0
3 | COC(=O)c1cccc(NC(=O)NC2CCN(c3ccnc(NCc4ccc(F)cc4)n3)CC2)c1 [GSK1379860] | 0 | 33 | 14 | 7 | 5 | 0 | 7 | 0 | 0 | 0 | 0 | 0 | 0 | 61 | 0 | 0 | 57 | 0 | 0 | 0
4 | Nc1nccc(-c2ccc3c(N)n[nH]c3c2)n1 [GSK1034945] | 0 | 10 | 0 | 17 | 34 | 15 | 10 | 5 | 13 | 0 | 0 | 5 | 0 | 3 | 2 | 0 | 0 | 9 | 0 | 7
5 | CN(c1ccccc1CNc1nc(Nc2ccc3c(c2)CC(=O)N3)ncc1C(F)(F)F)S(C)(=O)=O | 49 | 4 | 3 | 83 | 34 | 35 | 8 | 35 | 25 | 0 | 0 | 0 | 0 | 0 | 0 | 0 | 38 | 0 | 0 | 0
6 | Cc1ccc(C(=O)Nc2ccc(Oc3ccc4nc(NC(=O)C5CC5)cn4c3)c(F)c2)c(=O)n1-c1ccccc1 | 2 | 0 | 98.2 | 96.5 | 0 | 9 | 0 | 26 | 0 | 0 | 0 | 0 | 0 | 0 | 0 | 0 | 14 | 1 | 0 | 0
7 | OCCn1cc(-c2cnc3nnn(Cc4ccc5ncccc5c4)c3n2)cn1 | 0 | 0 | 0 | 0 | 0 | 0 | 0 | 5 | 0 | 0 | 0 | 0 | 0 | 0 | 0 | 0 | 40 | 1 | 0 | 10
8 | O=C1NCCc2[nH]c(-c3ccncc3)cc21 | 0 | 1 | 27 | 17 | 0 | 0 | 0 | 0 | 14 | 21 | 0 | 7 | 45 | 0 | 12 | 20 | 38 | 28 | 23 | 37
9 | COC(=O)c1cccc(NC(=O)NC2CCN(c3ccnc(Nc4cc(OC)c(OC)c(OC)c4)n3)C2)c1 (centres unmarked) [GSK1379767] | 24 | 0 | 6 | 65 | 0 | 0 | 20 | 10 | 2 | 0 | 0 | 0 | 9 | 35 | 21 | 47 | 28 | 17 | 0 | 0
10 | CN(c1cccc(CNc2nc(Nc3ccc4c(c3)CC(=O)N4)ncc2C(F)(F)F)c1)S(C)(=O)=O | 2 | 4 | 34 | 72 | 65 | 10 | 17 | 40 | 18 | 0 | 0 | 0 | 0 | 0 | 0 | 0 | 31 | 12 | 0 | 3
